PubChem BioAssay (Tox21)
Values joined by “and” are separate entries in the source; they are usually repeats but may differ in a detail not shown here. Identical values can stand only once. Records with an inconclusive call do not appear. Where a call stands in place of a potency, no number is given. Where a structure was tested more than once in an assay, its records may differ in their call. Active and inactive are the calls of the source. Unless noted, the call rests on the fitted dose curve.

Experiments:
[1] = qHTS assay to identify small molecule antagonists of the estrogen receptor beta (ER-beta) signaling pathway - cell viability counter screen (AID 1259382; active means well fitted curve in the direction sought with a large enough effect in the repeat runs; an effect the other way counts as inactive or inconclusive; further: nearly all actives have a fitted effect of over 55% in size; further: potency means the concentration at half of the fitted maximal effect); conditions: ER-beta-UAS-bla HEK293T viability, CellTiter-Glo luminescence, 16 h; series mostly up to 92.4 µM
Summary of the method: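 Cytotoxicity counter screen multiplexed with the beta-lactamase antagonist assay: GripTite HEK293T ER-beta-bla cells were treated 16 hr with test chemicals in the presence of 1nM 17-beta-estradiol, and viability was measured by CellTiter-Glo.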

[2] = molecular target: Estrogen receptor (Homo sapiens) (UniProt P03372); test: qHTS assay to identify small molecule agonists of the estrogen receptor alpha (ER-alpha) signaling pathway in the presence of an antagonist (AID 1259383); conditions: VM7Luc4E2 cells, ERE-luciferase, +ICI-182,780, 22 h; series mostly up to 92.4 µM; further: top concentration of the series differs between compounds; nearly all actives have a fitted effect of over 15% in size
Chain of Estrogen receptor (Homo sapiens) (P03372 whole entry, looked up): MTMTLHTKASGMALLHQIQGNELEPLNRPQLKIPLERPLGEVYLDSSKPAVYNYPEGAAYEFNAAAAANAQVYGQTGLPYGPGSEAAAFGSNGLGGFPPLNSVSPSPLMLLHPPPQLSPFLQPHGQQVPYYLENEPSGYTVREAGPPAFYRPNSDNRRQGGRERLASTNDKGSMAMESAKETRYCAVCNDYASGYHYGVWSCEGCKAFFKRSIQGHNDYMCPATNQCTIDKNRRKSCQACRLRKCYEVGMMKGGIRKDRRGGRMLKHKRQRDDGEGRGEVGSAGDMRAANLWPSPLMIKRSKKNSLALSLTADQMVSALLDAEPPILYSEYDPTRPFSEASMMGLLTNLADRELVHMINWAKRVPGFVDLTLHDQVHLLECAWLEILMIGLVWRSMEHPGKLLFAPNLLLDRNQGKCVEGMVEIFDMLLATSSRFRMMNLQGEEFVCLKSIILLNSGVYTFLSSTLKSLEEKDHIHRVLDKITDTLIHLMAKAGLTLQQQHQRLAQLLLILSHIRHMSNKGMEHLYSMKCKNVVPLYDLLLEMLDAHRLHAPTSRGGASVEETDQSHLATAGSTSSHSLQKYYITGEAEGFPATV
Summary of the method: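 Agonist-mode confirmation in the presence of the ER antagonist ICI-182,780 at 10.0nM final. Breast-derived VM7Luc4E2 reporter cells were exposed to compounds for 22hr, and ERE-driven luciferase was quantified by luminescence.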

[3] = qHTS assay to identify small molecule agonists or antagonists of the thyroid stimulating hormone receptor (TSHR) signaling pathway - wild type cell line counter screen (AID 1259384); conditions: HEK293 wild type, cAMP HTRF counter-screen, stronger effect = higher value; series mostly up to 92.4 µM
Summary of the method: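 Counter screen in untransfected Hek293: compounds (15-point titration, triplicate) plus phosphodiesterase inhibitor Ro20-1724 added after 18 h plating; 30 min RT. Intracellular cAMP via competitive d2/cryptate immunoassay, 1 h incubation.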

[4] = molecular target: Thyrotropin receptor (Homo sapiens) (UniProt P16473); test: qHTS assay to identify small molecule antagonists of the thyroid stimulating hormone receptor (TSHR) signaling pathway (AID 1259385); conditions: TSHR-HEK293 cAMP HTRF, TSH-stimulated antagonist mode; series mostly up to 92.4 µM; further: nearly all actives have a fitted effect of over 20% in size
Chain of Thyrotropin receptor (Homo sapiens) (P16473 whole entry, looked up): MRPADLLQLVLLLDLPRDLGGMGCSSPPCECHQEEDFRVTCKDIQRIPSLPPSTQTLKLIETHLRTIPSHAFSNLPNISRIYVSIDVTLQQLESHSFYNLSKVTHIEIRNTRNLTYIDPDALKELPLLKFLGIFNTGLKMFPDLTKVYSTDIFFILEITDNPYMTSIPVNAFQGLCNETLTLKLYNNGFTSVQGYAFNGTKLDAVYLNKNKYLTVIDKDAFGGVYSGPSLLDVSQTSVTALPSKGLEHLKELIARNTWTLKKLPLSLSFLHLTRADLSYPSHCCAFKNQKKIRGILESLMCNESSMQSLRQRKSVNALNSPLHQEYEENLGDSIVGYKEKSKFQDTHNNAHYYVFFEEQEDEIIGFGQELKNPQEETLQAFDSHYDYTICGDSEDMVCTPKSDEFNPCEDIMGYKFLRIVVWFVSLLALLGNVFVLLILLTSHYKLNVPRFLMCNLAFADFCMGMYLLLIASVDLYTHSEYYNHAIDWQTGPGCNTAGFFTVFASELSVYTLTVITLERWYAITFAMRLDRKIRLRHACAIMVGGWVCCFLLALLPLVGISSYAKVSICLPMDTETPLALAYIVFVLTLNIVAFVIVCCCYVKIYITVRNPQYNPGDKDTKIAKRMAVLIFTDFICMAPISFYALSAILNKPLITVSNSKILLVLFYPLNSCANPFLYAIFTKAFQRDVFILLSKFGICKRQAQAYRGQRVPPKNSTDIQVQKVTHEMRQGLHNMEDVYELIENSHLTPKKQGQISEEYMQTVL
Summary of the method: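 Antagonist mode: compound-treated TSHR-expressing HEK293 cells were stimulated with 1.5 ng/mL TSH (final) in presence of Ro20-1724 for 30 min at RT. HTRF cAMP detection after 1 h; each compound tested at 15 concentrations, triplicate.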

[5] = qHTS assay to identify small molecule agonists of the estrogen receptor alpha (ER-alpha) signaling pathway in the presence of an antagonist - cell viability counter screen (AID 1259386; active means well fitted curve in the direction sought with a large enough effect in the repeat runs; an effect the other way counts as inactive or inconclusive;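 further: cells exposed to compounds for 22 h at 37 °C before the viability read; nearly all actives have a fitted effect of over 30% in size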); conditions: VM7Luc4E2 viability, CellTiter-Fluor fluorescence, 22 h; series mostly up to 92.4 µM
Summary of the method: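 Cytotoxicity was measured in parallel with the ERE-luciferase agonist screen, in the same wells. The cells were VM7Luc4E2, which endogenously express ER-alpha, and treatment was with compounds plus 10.0nM ICI-182,780 for 22hr.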

[6] = molecular target: Progesterone receptor (Homo sapiens) (UniProt P06401); test: qHTS assay to identify small molecule agonists of the progesterone receptor (PR) signaling pathway (AID 1346784); conditions: PR-UAS-bla HEK293T, beta-lactamase FRET ratio, 16 h; series mostly up to 92.4 µM; further: nearly all actives have a fitted effect of over 30% in size; further: potency means the concentration at half of the fitted maximal effect
Chain of Progesterone receptor (Homo sapiens) (P06401 whole entry, looked up): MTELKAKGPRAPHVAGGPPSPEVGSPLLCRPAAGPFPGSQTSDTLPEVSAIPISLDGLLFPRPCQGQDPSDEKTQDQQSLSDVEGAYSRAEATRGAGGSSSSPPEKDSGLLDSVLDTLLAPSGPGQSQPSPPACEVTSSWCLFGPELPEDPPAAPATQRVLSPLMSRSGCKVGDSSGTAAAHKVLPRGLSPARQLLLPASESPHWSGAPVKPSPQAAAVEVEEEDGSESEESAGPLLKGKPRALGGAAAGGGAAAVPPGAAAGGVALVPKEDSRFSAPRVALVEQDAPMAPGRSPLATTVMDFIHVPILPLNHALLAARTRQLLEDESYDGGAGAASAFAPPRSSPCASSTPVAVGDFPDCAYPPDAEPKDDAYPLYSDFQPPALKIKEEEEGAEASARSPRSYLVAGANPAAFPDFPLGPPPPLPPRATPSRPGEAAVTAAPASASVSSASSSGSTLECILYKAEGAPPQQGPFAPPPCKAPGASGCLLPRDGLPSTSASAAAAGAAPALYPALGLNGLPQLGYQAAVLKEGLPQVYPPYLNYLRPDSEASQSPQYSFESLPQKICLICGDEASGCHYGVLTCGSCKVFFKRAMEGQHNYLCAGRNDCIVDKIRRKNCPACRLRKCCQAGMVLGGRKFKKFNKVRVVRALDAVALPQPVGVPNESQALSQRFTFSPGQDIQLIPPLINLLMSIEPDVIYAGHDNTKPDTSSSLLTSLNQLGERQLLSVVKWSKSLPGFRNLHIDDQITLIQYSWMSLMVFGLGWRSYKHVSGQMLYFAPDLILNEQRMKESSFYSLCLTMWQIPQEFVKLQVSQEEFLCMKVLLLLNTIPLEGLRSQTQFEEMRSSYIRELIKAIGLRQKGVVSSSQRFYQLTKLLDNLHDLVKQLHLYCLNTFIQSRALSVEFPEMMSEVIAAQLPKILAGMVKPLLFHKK
Summary of the method: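 Fluorescence from LiveBLAzer B/G FRET substrate cleavage (2 hr, RT) reported PR activation in PR-UAS-bla HEK 293T cells treated 16 hr at 37C/5% CO2 with compounds; medium contained 2% charcoal-stripped FBS.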

[7] = molecular target: Progesterone receptor (Homo sapiens) (UniProt P06401); test: qHTS assay to identify small molecule antagonists of the progesterone receptor (PR) signaling pathway (AID 1346795; active means well fitted inhibition curve with a large enough effect in the signal ratio in the repeat runs, not every such curve was filed as active; the % refers to the signal ratio); conditions: PR-UAS-bla HEK293T, beta-lactamase FRET ratio, 16 h; series mostly up to 92.4 µM
Summary of the method: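 Fluorescence intensity measured 2 hr after adding beta-lactamase FRET substrate to PR-UAS-bla HEK293T cells that had been co-treated 16 hr with compound and 1 nM R5020 (final concentration) in 2% charcoal-stripped FBS.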

[8] = qHTS assay to identify small molecule antagonists of the progesterone receptor (PR) signaling pathway - cell viability counter screen (AID 1346798; active means well fitted curve in the direction sought with a large enough effect in the repeat runs; an effect the other way counts as inactive or inconclusive; further: nearly all actives have a fitted effect of over 50% in size; further: potency means the concentration at half of the fitted maximal effect); conditions: PR-UAS-bla HEK293T viability, CellTiter-Glo luminescence, 16 h; series mostly up to 92.4 µM
Summary of the method: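 CellTiter-Glo luminescence; PR-UAS-bla HEK293T, 3,000 cells/well; compound + R5020, 16 hr, 37C/5% CO2; 30 min RT before read.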

[9] = qHTS assay to identify small molecule agonists of the progesterone receptor (PR) signaling pathway - cell viability counter screen (AID 1346799); conditions: PR-UAS-bla HEK293T viability, CellTiter-Glo luminescence, 16 h; series mostly up to 92.4 µM; further: nearly all actives have a fitted effect of over 45% in size; further: potency means the concentration at half of the fitted maximal effect
Summary of the method: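 In parallel with the beta-lactamase readout, cytotoxicity toward PR-UAS-bla HEK293T cells was measured by CellTiter-Glo luminescence following 16 hr compound incubation in 2% charcoal-stripped FBS medium.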

[10] = qHTS assay to identify small molecule antagonists of the TGF-beta/Smad signaling pathway - cell viability counter screen (AID 1346824; active means well fitted curve in the direction sought with a large enough effect in the repeat runs; an effect the other way counts as inactive or inconclusive; further: nearly all actives have a fitted effect of over 50% in size); conditions: SBE-bla HEK293T viability, CellTiter-Glo luminescence; series mostly up to 76.8 µM
Summary of the method: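 Cytotoxicity counter-screen run in the same wells as the beta-lactamase Smad reporter read: CellTiter-Glo luminescence after 30 min at room temperature. HEK 293T SBE-bla cells had 5 hr compound exposure at 37 C with TGF-beta1 (0.25 ng/mL stock).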

| SMILES | Potency [1] | Potency [2] | outcome [3] | Potency [4] | Potency [5] | Potency [6] | Potency [7] | Potency [8] | Potency [9] | Potency [10] |
| --- | --- | --- | --- | --- | --- | --- | --- | --- | --- | --- |
| OCCOCCOCCO | inactive | inactive | inactive | inactive | inactive | inactive | inactive | inactive | inactive | inactive |
| CCN(CC)c1ccc(C(=O)c2ccccc2C(=O)O)c(O)c1 | inactive | inactive | inactive | inactive | inactive | inactive | inactive | inactive | inactive | inactive |
| CC[C@H](C)C(=O)O[C@H]1C[C@@H](C)C=C2C=C[C@H](C)[C@H](CC[C@@H]3C[C@@H](O)CC(=O)O3)[C@H]21 | 39.1 µM (active) and 26.6 µM (active) | inactive | inactive | inactive | inactive | inactive | inactive | 62 µM (active) | 7.66 µM (active) | inactive |
| C#CCN(C)Cc1ccccc1 | inactive | inactive | inactive | inactive | inactive | inactive | inactive | inactive | inactive | inactive |
| CC(=O)Nc1ccccc1 | inactive | inactive | inactive | inactive | inactive | inactive | inactive | inactive | inactive | inactive |
| CCCCCOC(C)=O | inactive | inactive | inactive | inactive | inactive | inactive |  | inactive | inactive | inactive |
| O=C(O)c1ccccc1C(c1ccc(O)cc1)c1ccc(O)cc1 | inactive | inactive | inactive | inactive | inactive | inactive | inactive | inactive | inactive | inactive |
| COc1cc(Cc2cnc(N)nc2N)cc(OC)c1OC | inactive | inactive | inactive | inactive | inactive | 5.43 µM (active) and inactive | inactive | inactive | inactive | inactive |
| O=c1[nH]c(=O)n([C@H]2C[C@H](O)[C@@H](CO)O2)cc1Br | inactive | inactive | inactive | inactive | inactive | inactive | inactive | inactive | inactive | inactive |
| CCCCCCCC(=O)OC | inactive | inactive | inactive | inactive | inactive |  | inactive | inactive | inactive | inactive |
| O=C(O)c1ccc2c(c1)C(=O)OC2=O | inactive | inactive | inactive | inactive | inactive | inactive | inactive | inactive | inactive | inactive |
| CN(C)CCCN | inactive | inactive | inactive | inactive | inactive | inactive | inactive | inactive | inactive | inactive |
| FC(F)(F)c1ccc(Cl)c(Cl)c1 | inactive | inactive | inactive | inactive | inactive | inactive | inactive | inactive | inactive | inactive |
| CC(=O)c1ccccc1 | inactive | inactive | inactive | inactive | inactive | inactive | inactive | inactive | inactive | inactive |
| CCCCCCCCCC | inactive | inactive | inactive | inactive | inactive |  | inactive | inactive | inactive | inactive |
| Cc1cc(C)c(C)cc1C | inactive | inactive | inactive | inactive | inactive | inactive | inactive | inactive | inactive | inactive |
| CC(C)(N)CO | inactive | inactive | inactive | inactive | inactive | inactive | inactive | inactive | inactive | inactive |
| CCc1cccc(C)c1N | inactive | inactive | inactive | inactive | inactive | inactive | inactive | inactive | inactive | inactive |
| c1ccc2c(c1)ccc1ccccc12 | inactive | inactive | inactive | inactive | inactive | inactive | inactive | inactive | inactive | inactive |
| Cc1ccc(N(C)C)cc1 | inactive | inactive | inactive | inactive | inactive | inactive | inactive | inactive | inactive | inactive |
| CC(O)COCC(C)O (configuration not stated) | inactive | inactive | inactive | inactive | inactive | inactive | inactive | inactive | inactive | inactive |
| c1ccc2scnc2c1 | inactive | inactive | inactive | inactive | inactive | inactive | inactive | inactive | inactive | inactive |
| CCCCN(CCCC)CCCC | inactive | inactive | inactive | inactive | inactive | inactive | inactive | inactive | inactive | inactive |
